The values that follow come from PubChem BioAssay AID2587 (National Center for Advancing Translational Sciences (NCATS), 2010).

Active and inactive are the calls of the source. Calls follow the shape of the dose curve; as a rule, active = well fitted curve in the direction sought with a large enough effect; inactive = no such curve, though single readings can be large or run the other way.

Chain of Lysosomal acid glucosylceramidase (Homo sapiens) (P04062 whole entry N409S): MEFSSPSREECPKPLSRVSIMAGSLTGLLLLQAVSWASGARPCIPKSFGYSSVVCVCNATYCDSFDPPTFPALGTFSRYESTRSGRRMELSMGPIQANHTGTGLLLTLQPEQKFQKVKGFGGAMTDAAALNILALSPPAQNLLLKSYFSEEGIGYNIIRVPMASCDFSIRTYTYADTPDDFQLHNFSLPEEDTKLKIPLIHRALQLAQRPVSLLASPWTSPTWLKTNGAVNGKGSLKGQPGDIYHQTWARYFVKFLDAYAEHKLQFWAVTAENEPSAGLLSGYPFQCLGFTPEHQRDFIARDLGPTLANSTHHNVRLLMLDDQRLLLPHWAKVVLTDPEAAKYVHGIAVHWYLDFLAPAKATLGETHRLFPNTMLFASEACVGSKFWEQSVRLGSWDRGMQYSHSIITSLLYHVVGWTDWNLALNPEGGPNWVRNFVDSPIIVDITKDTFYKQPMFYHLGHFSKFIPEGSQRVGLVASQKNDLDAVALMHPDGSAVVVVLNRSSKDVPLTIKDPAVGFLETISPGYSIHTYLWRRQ

This assay has as its target Lysosomal acid glucosylceramidase (Homo sapiens) (UniProt P04062). As to the kind of experiment: qHTS Assay for Inhibitors and Activators of N370S glucocerebrosidase as a Potential Chaperone Treatment of Gaucher Disease: Chaperone Activity in Gauche Fibroblasts After Multi-day Incubation with Compound. Particulars: GC immunofluorescence, 5 days. The text has this:
NIH Chemical Genomics Center [NCGC] NIH Molecular Libraries Probe Production Centers Network [MLPCN] MLPCN Grant: MH086442-01 Assay Submitter (PI): Wei Zheng Glucocerebrosidase (GC) catalyzes the hydrolysis of beta-glucocerebroside to glucose and ceramide in lysosomes. Mutations in the glucocerebrosidase gene result in Gaucher disease, an autosomal recessive lysosomal storage disorder. Many of the mutations encountered in patients with Gaucher disease are missense alterations that may cause misfolding, decreased stability and/or mistrafficking of this lysosomal protein. […] These inhibitors include iminosugar analogs and three non-iminosugar inhibitors identified from a previous HTS of 62,000 compounds with the wild type recombinant enzyme. However, the enhancement of enzyme activity by the chaperone action of an enzyme inhibitor must be balanced against the direct inhibition of the enzyme. An enzyme activator could also function as a chaperone by binding to the enzyme and helping to correct its misfolding and mistrafficking. […] This assay attempts to quantitate translocated glucocerebrosidase protein in patient-derived fibroblasts following extended compound incubation. […]
NCGC Assay Protocol Summary: 1. […] Visualized using a fluorescence microscope and the intensity of fluorescence in the selected areas were calculated. […]
As for `O=S(=O)(c1ccc2ccccc2c1)N1CCN(c2nc(-c3cccs3)nc3ccccc23)CC1`, the Potency is 501 nM (active).

In the case of `S=C(NCCCc1cnc[nH]1)NCCCN(Cc1ccc(Cl)c(Cl)c1)c1ccc(Br)cn1`, the Potency was 316 nM (active).
